# In all, about 18,000 sequences were measured (“log2 normalized intensity”: median about 0.39, highest 2% from about 6.6 on). What follows is part of a selection rich in the highest values, with near analogues and random picks from the rest.
# Molecular target: T1, HNF4alpha2 (COS-7 nuclear extract) (Homo sapiens, UniProt P41235 1-474)
# T1 sequence: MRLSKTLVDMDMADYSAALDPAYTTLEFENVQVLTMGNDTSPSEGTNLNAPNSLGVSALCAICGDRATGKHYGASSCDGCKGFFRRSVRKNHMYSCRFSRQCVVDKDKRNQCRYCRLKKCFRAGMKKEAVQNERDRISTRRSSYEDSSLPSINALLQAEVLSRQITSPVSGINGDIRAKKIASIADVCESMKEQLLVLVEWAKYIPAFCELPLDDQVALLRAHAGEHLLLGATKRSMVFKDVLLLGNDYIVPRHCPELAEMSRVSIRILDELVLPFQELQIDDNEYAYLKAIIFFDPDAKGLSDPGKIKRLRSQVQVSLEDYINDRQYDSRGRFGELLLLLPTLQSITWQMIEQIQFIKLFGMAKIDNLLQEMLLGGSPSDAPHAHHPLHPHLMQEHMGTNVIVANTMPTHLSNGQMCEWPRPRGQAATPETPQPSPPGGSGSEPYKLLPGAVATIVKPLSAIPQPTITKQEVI
# Experiment: protein-binding microarray; COS-7 nuclear extract on double-stranded Agilent 4x180k PBM; binding buffer, salt, pH and temperature not given in the material; high values mean tight binding
# Settings: chain copies: 2; label: 3' end of strand 1 on the slide; dsDNA, one strand shown
# Procedure, shortened: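 Binding signal is the background-corrected, normalized gProcessedSignal calculated by Agilent software. It was measured by applying nuclear extracts of COS-7 cells transiently transfected with a human HNF4α isoform expression vector to a custom Agilent SurePrint G3 4x180k array of ~44,000 double-stranded ~60-nt test sequences in quadruplicate, then imaging bound HNF4α on an Agilent G2565CA scanner at 2-µm resolution.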
row,Sequence,binding signal
1,GCTATCTTATCTTTGACCTTACCAGCCCACGCCTAGGGAGATTAGAGTATCGGTCGA,2.3 log2 normalized intensity
2,ACTTTGAGGTGTTCTCTGGGGTTAGCCAAAGCCTAGGGAGATTAGAGTATCGGTCGA,1.59 log2 normalized intensity
3,GATTTCATCTAAGGACAAACTTTGTCACTGGCCTAGGGAGATTAGAGTATCGGTCGA,1.15 log2 normalized intensity
4,TATTCAAACAGAGGACAGTTGTGTTTGTTGGCCTAGGGAGATTAGAGTATCGGTCGA,1.96 log2 normalized intensity
5,GCCTTGCTGAGGAATTTGGACTTCAGCCCAGCCTAGGGAGATTAGAGTATCGGTCGA,6.11 log2 normalized intensity
6,AGCAGTCTGAGTAGGAAAGACTTGCTCATTGCCTAGGGAGATTAGAGTATCGGTCGA,-0.18 log2 normalized intensity
7,CTTGACCTTTGATCCAGGCTCAGTGGGCGTGCCTAGGGAGATTAGAGTATCGGTCGA,4.91 log2 normalized intensity
8,CTCATGTGGTCCTAAGACTGACCTTTGATCGCCTAGGGAGATTAGAGTATCGGTCGA,10.1 log2 normalized intensity
9,ACGCCCCACCCCCTCCACCCCTGCCTTTCAGCCTAGGGAGATTAGAGTATCGGTCGA,6.39 log2 normalized intensity
10,TGCAAGTTACCTTGGGGTCAAAGTACATCCGCCTAGGGAGATTAGAGTATCGGTCGA,8.65 log2 normalized intensity
11,AGGGCCCTTCACTATTTTCAAAGGTCAACAGCCTAGGGAGATTAGAGTATCGGTCGA,3.49 log2 normalized intensity
12,CCAGGCTGATTTAGCTATTTGACCTTCGGCGCCTAGGGAGATTAGAGTATCGGTCGA,4.92 log2 normalized intensity
13,CTAGGCTCCAGGGCACTGCCCTTTGGAACCGCCTAGGGAGATTAGAGTATCGGTCGA,6.71 log2 normalized intensity
14,CTTCAAGTCAGTTGCATGCAACCTTTGTCCGCCTAGGGAGATTAGAGTATCGGTCGA,5.67 log2 normalized intensity
15,TGGTACTATGACCTTTCACCTTTTAGCTTGGCCTAGGGAGATTAGAGTATCGGTCGA,5.81 log2 normalized intensity
16,TCCTAGACCTTTGACCTTTATACCTGTACGGCCTAGGGAGATTAGAGTATCGGTCGA,5.75 log2 normalized intensity
17,TTGTTCAATAAGCAATACATTGAACTTTGAGCCTAGGGAGATTAGAGTATCGGTCGA,7.41 log2 normalized intensity
18,TCTGTTTGATTCCATGCTGATAATGGAATTGCCTAGGGAGATTAGAGTATCGGTCGA,0.756 log2 normalized intensity
19,ATTTGACAATTTACAGTGTTCAAAGGTAGCGCCTAGGGAGATTAGAGTATCGGTCGA,1.66 log2 normalized intensity
20,TACCTTTCCTGCATTAACATCAACATGGACGCCTAGGGAGATTAGAGTATCGGTCGA,2.1 log2 normalized intensity
21,CTTCCCAGCTGCTGGTCAAAGGGCATTACTGCCTAGGGAGATTAGAGTATCGGTCGA,4.94 log2 normalized intensity
22,CCTGAGAGGCCAGTTTGACCTTTGCATTCTGCCTAGGGAGATTAGAGTATCGGTCGA,7.56 log2 normalized intensity
23,CCCTGCCACTCTTTTTTAGACTTTGACCTCGCCTAGGGAGATTAGAGTATCGGTCGA,10 log2 normalized intensity
24,AACACTATCTTCTTTCAGTGTTGACCTTTGGCCTAGGGAGATTAGAGTATCGGTCGA,6.87 log2 normalized intensity
25,TGCATCAGTGCTGACCTACCTGACCTGGCAGCCTAGGGAGATTAGAGTATCGGTCGA,1.28 log2 normalized intensity
26,AGTATATTGGCTTGGCTGTGTCCCTTGACCGCCTAGGGAGATTAGAGTATCGGTCGA,3.04 log2 normalized intensity
27,GTGAGGCATCTGGACCATTGCTGACCTTGCGCCTAGGGAGATTAGAGTATCGGTCGA,3.01 log2 normalized intensity

row,Sequence,binding signal
1,CAGAACAAAGTCCAGTAAGGACAGTTCCAGGCCTAGGGAGATTAGAGTATCGGTCGA,2.29 log2 normalized intensity
2,TTGAAGTGACTAAATGAGAAGAAATGATGGGCCTAGGGAGATTAGAGTATCGGTCGA,1.69 log2 normalized intensity
3,GCTGTGCCGAGCCTGCAGGTGAATGGAAACGCCTAGGGAGATTAGAGTATCGGTCGA,-0.549 log2 normalized intensity
4,TGTGCAGCTTTGTGTAAAACTTCAAAGAAGGCCTAGGGAGATTAGAGTATCGGTCGA,-0.427 log2 normalized intensity
5,GCCAGGACAAAGGTCCTGTGGCCTGGGGAGGCCTAGGGAGATTAGAGTATCGGTCGA,0.557 log2 normalized intensity
6,GAGTCTTAGGGAGGGGCCAGGACAAAGGTCGCCTAGGGAGATTAGAGTATCGGTCGA,5.72 log2 normalized intensity
7,TTTGAACACCTCTTCTTTCTTCTCTGGTACGCCTAGGGAGATTAGAGTATCGGTCGA,1.58 log2 normalized intensity
8,TGCCCTTTGCCCTCACTGGTAGAAGGCAGCGCCTAGGGAGATTAGAGTATCGGTCGA,4.58 log2 normalized intensity
9,CCTATATAGTTGAGATTGTAACCGTAAATGGCCTAGGGAGATTAGAGTATCGGTCGA,1.55 log2 normalized intensity
10,GGACTCTGGAACCATCAGGATTCCAGAGGAGCCTAGGGAGATTAGAGTATCGGTCGA,1.86 log2 normalized intensity
11,CCTGCCTCTCCTCTGAGCTTCATCCTGACCGCCTAGGGAGATTAGAGTATCGGTCGA,1.62 log2 normalized intensity
12,TATGACCAGTGTGTTGTGCTGACCTCCTGTGCCTAGGGAGATTAGAGTATCGGTCGA,3.19 log2 normalized intensity
13,TTTGCTCCAGTTCCCAATAATTTCCTTATCGCCTAGGGAGATTAGAGTATCGGTCGA,-0.628 log2 normalized intensity
14,CTGGCATCTGGTCAGGGGTCAAGAAGCTCTGCCTAGGGAGATTAGAGTATCGGTCGA,2.21 log2 normalized intensity
15,GGCTGAATGGGCAAAGGTCACAAGAGGTGCGCCTAGGGAGATTAGAGTATCGGTCGA,4.6 log2 normalized intensity
16,TTATATCAGAGGAATGTCTGACCAACCTGTGCCTAGGGAGATTAGAGTATCGGTCGA,0.0786 log2 normalized intensity
17,TTACCGGTGTGACTTTGGTTGGATTTCTTGGCCTAGGGAGATTAGAGTATCGGTCGA,1.54 log2 normalized intensity
18,TTGGACTTTGTACATTCCAAATACGATAATGCCTAGGGAGATTAGAGTATCGGTCGA,5.36 log2 normalized intensity
19,AGGGTGACCCCTGTGGTACAGGCAGTGACTGCCTAGGGAGATTAGAGTATCGGTCGA,1.48 log2 normalized intensity
20,GAATCAATGCCTGATTCCAAAGTCCACTTTGCCTAGGGAGATTAGAGTATCGGTCGA,6.91 log2 normalized intensity
21,GAATGACTTTGGGGAAATGACCTTTGTCCAGCCTAGGGAGATTAGAGTATCGGTCGA,8.8 log2 normalized intensity
22,TAACCCTACAGTCCTGCCACATCCCCCACAGCCTAGGGAGATTAGAGTATCGGTCGA,4.26 log2 normalized intensity
23,TTAGATCAGAGGTCTAATTCCCAAGGGTATGCCTAGGGAGATTAGAGTATCGGTCGA,-0.435 log2 normalized intensity
24,CTCAAGTGACCTTTGACCTCTGGCCTTTGCGCCTAGGGAGATTAGAGTATCGGTCGA,10.2 log2 normalized intensity
25,GTTGGACTTTGGACCTTTGTGTGTGTGTGTGCCTAGGGAGATTAGAGTATCGGTCGA,7.93 log2 normalized intensity
26,GATATTTAACCTTTGATCTGTAAGCTCTCTGCCTAGGGAGATTAGAGTATCGGTCGA,4.61 log2 normalized intensity
27,CTCTTTAGGCTGGACTCTGACCCATTCCTTGCCTAGGGAGATTAGAGTATCGGTCGA,5.23 log2 normalized intensity
